# Assay results published in PubChem BioAssay (NCI).
# Compounds without any hit were thinned out: in the full panel of roughly 83,000, 20% have a hit.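 Each cell line was grown in a 96-well plate and treated with one concentration of compound for 48 hours. Values below 10 were considered active.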 A number with no mark means an inactive call. Calls of active or inactive are those of the source.
# Experiments:
# Experiment in all cases: NCI-60 one-dose screen, 48 h (100 = growth as untreated, 0 = no growth, -100 = all killed)
# Details in all cases: 10 µM unless noted
# DU-145 prostate = tested on: DU-145 prostate
# K-562 leukemia = tested on: K-562 leukemia
# MALME-3M melanoma = tested on: MALME-3M melanoma
# MDA-MB-231 breast = tested on: MDA-MB-231 breast
# RXF 393 renal = tested on: RXF 393 renal
# SF-268 CNS = tested on: SF-268 CNS
# SF-295 CNS = tested on: SF-295 CNS
# SF-539 CNS = tested on: SF-539 CNS
# UACC-257 melanoma = tested on: UACC-257 melanoma
# M14 melanoma = tested on: M14 melanoma
Structure (SMILES),growth (DU-145 prostate),growth (K-562 leukemia),growth (MALME-3M melanoma),growth (MDA-MB-231 breast),growth (RXF 393 renal),growth (SF-268 CNS),growth (SF-295 CNS),growth (SF-539 CNS),growth (UACC-257 melanoma),growth (M14 melanoma)
NNc1nnc2nc(Nc3ccccc3)nc(Nc3ccc(S(N)(=O)=O)cc3)n12,112%,101%,101%,95.8%,101%,107%,106%,96.5%,106%,108%
C#C[C@]1(O)CC[C@H]2[C@@H]3CC=C4c5sc(Nc6cc(C)cc(C)c6)nc5CC[C@]4(C)[C@H]3CC[C@@]21C,45.4%,0.356% (active),-4.28% (active),33.5%,-77.2% (active),22.3%,-71.7% (active),-47.7% (active),16%,-60.2% (active)
CC1=C(C)C(=O)C(Nc2cccc(C(=O)OC(C)(C)C)c2)=CC1=O,69.9%,77.2%,64.9%,66.2%,73.4%,80.5%,94.3%,89.9%,62.5%,88.3%
CCCCSC1=C(Cl)CN(c2ccc(Cl)cc2)C1=O,106%,82.6%,103%,104%,109%,105%,93%,85.2%,107%,96.5%
CCN(CC)CCOc1ccc(C(=C(c2ccccc2)C2CCCC2)c2ccc(OCCN(CC)CC)cc2)cc1,38.3%,8.22% (active),-0.396% (active),24.7%,-33.4% (active),25.5%,60.6%,9.14% (active),14.3%,30.8%
COC(=O)c1cccc(NC2=CC(=O)C(C)=C(C)C2=O)c1,108%,69.3%,97.9%,76.4%,94.2%,97.3%,115%,97.2%,86.9%,108%
CC(=C(c1ccc(OCCN2CCCC2)cc1)c1ccc(OCCN2CCCC2)cc1)c1ccc(Cl)cc1,25.8%,-43.6% (active),-85.9% (active),-68.1% (active),-74.7% (active),-23.1% (active),-63.7% (active),-87.1% (active),-73.6% (active),-84.5% (active)
CN1CCN(Cc2ccc(NC(=O)c3cncc(C#Cc4cnc5ccc(NCCO)nn45)c3)cc2C(F)(F)F)CC1,-2.12% (active),5.38% (active),-69.7% (active),1.53% (active),-74.3% (active),-40.9% (active),16.6%,-74.4% (active),-6.58% (active),-70.9% (active)
Cc1[nH]c(C(=O)Nc2ccccc2OCc2cccc(C(=O)NCCN)c2)cc1Cl,36.5%,2.16% (active),83.3%,96%,96.3%,88.3%,101%,97.2%,99.4%,85.5%
O=C1[C@@H]2Cc3c([nH]c4ccccc34)[C@@H](c3ccc(Cl)cc3)N2C(=O)CN1C1CCN(Cc2ccccc2)CC1,57.5%,3.54% (active),79.6%,64.2%,50.3%,48%,85.2%,72.7%,75.8%,7.82% (active)
O=C1[C@H]2Cc3c([nH]c4ccccc34)[C@H](c3ccc(Br)cc3)N2C(=O)CN1C1CCN(CC2CCCCC2)CC1,79.4%,6.13% (active),72.5%,76.5%,62.6%,66.8%,113%,75.3%,97.4%,-17.4% (active)
N#C/C(=C\c1ccc(-c2ccc(Cl)c(Cl)c2)o1)C(=O)Nc1ncc(Cc2ccc(Cl)cc2)s1,29.7%,52.5%,17.2%,50%,66%,34.7%,20.4%,46.7%,78.2%,21.6%
COc1cc(OC)cc(-c2cc(-c3c[nH]c4ccccc34)nc(-c3c[nH]c4ccccc34)c2C#N)c1,101%,93.2%,108%,101%,108%,100%,101%,94.2%,112%,95%
C/C(=N\NC(N)=S)c1nnn(-c2ccc([N+](=O)[O-])cc2)c1C,104%,119%,92.8%,96.2%,66.2%,97%,98.8%,97.5%,98.4%,99.5%
CN(C)S(=O)(=O)c1ccc(-c2nc(C(Cl)Cl)nc3cc(-c4ccccc4)nn23)cc1,79.2%,52.2%,15.3%,48.8%,84.4%,88.2%,86.7%,77.8%,105%,74%
Brc1cc(-c2cc(-c3ccc4c(c3)OC=CO4)[nH]n2)cs1,95.9%,41.3%,64%,81.2%,93.7%,90.1%,79.1%,85.2%,101%,83.3%
Cc1csc(/N=C(N)/N=C(\N)c2cccnc2)n1,96.8%,42.4%,60.7%,86.9%,89.7%,77.2%,48.4%,79.5%,95.5%,51.6%
C=C(C)[C@@H]1CC[C@]2(C(=O)O)CC[C@]3(C)[C@H](CC[C@@H]4[C@@]5(C)C/C(=C/c6ccccn6)C(=O)C(C)(C)[C@@H]5CC[C@]43C)[C@@H]12,45.5%,29.3%,72.5%,61.7%,62.1%,51.5%,34%,46.8%,46.5%,59%
COc1cccc(N2CCN(C3=C(Cl)C(=O)c4ncccc4C3=O)CC2)c1,59.2%,7.16% (active),61.6%,85.1%,64.5%,84.1%,110%,93.8%,70.2%,81.7%
COc1ccc2c(c1)c(-c1nnc(N)nc1-c1c[nH]c3ccc(F)cc13)cn2C,70.4%,11.9%,75.7%,73.7%,47.8%,54.2%,33%,40.5%,62.5%,32.8%
N#Cc1c(-c2ccc(Br)cc2)cc(-c2c[nH]c3ccccc23)nc1N,70%,18.6%,73.9%,46%,25.9%,56.9%,52.4%,43%,94.4%,44.6%
C#Cc1nc(/C=C/CCCCCCC(=O)NO)cs1,23.8%,13.1%,22%,-31% (active),-6.54% (active),83.2%,82.5%,-89.4% (active),56.6%,62.4%
CCNC(=O)Oc1ccc(/C(=C(/C)c2ccc(Cl)cc2)c2ccc(OCCN3CCCCCC3)cc2)cc1,58.5%,5.06% (active),-58.4% (active),21.3%,-10.3% (active),53.9%,-40.1% (active),-44% (active),-19.9% (active),-76.5% (active)
O=C1/C(=C/C=C/c2ccco2)SC(=S)N1Cc1ccccc1,93.8%,71.2%,87.2%,92.7%,95.3%,89.7%,97%,101%,91.6%,92.1%
Cc1ccc(S(=O)(=O)NCCCNc2nc(Nc3ccc(N4CCN(C)CC4)cc3)nc3ccsc23)cc1,42.7%,13.3%,-87.9% (active),23%,-59.3% (active),42%,-41.6% (active),-80.8% (active),-73.2% (active),-69.6% (active)
Nc1nc(=O)n([C@H]2C[C@H](O)[C@@H](CO)O2)cc1C=O,71.7%,97.2%,114%,85.1%,103%,110%,103%,100%,115%,105%
